Laboratory results: PubChem BioAssay
Calls of active or inactive are those of the source.

Key:
[1] = system: Plasmodium falciparum Sir2 (PF13_0152, Sir2A); assay: pfSir2 binders on small-molecule microarrays, primary screen, biochemical, small-molecule microarray, 635 nm fluorescence (AID 1098); conditions: small-molecule microarray binding, fluorescence 635 nm; higher = more signal;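 further: score merges spot fluorescence intensity with its signal-to-noise ratio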
[2] = small-molecule microarray binders of probe aDKK1, primary screen, biochemical, biotinylated probe, 635/667 nm fluorescence (AID 1099); conditions: higher = more signal;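 further: score merges 667nm spot fluorescence with signal to noise across triplicate slides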
[3] = small-molecule microarray binders of probe aCHRDL2, primary screen, biochemical, biotinylated probe, 635/667 nm fluorescence (AID 1100); conditions: higher = more signal
[4] = splicing luciferase reporter signal modulators, primary screen, spliceosome inhibition project, cell-based, HEK293, splice +/- reporter (AID 1101); conditions: luminescence, 24 h, higher = more signal, called active from +8 up or from −8 down;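 further: HEK293 cells carrying a splicing-competent luciferase reporter gene; test concentration not given here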
[5] = molecular target: Fibroblast growth factor 10 (Homo sapiens) (UniProt O15520); assay: FGF10 binders on small-molecule microarrays, primary screen, biochemical, small-molecule microarray, 635 nm fluorescence (AID 1102); conditions: FGF10 binding, fluorescence 635 nm, higher = more signal
Chain of Fibroblast growth factor 10 (Homo sapiens) (O15520 whole entry, looked up): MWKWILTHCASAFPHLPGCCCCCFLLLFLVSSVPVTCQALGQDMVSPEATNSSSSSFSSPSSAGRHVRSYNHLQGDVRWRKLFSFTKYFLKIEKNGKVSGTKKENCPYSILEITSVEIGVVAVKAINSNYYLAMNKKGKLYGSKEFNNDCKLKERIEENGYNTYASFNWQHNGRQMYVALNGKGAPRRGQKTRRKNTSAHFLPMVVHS

[6] = system: glycogen synthase kinase-3 (GSK3A per assay name; protocol says GSK3B); assay: GSK3 binders on small-molecule microarrays, primary screen, biochemical, small-molecule microarray, 635 nm fluorescence, GSK3A (AID 1103); conditions: small-molecule microarray binding, fluorescence 635 nm; higher = more signal; further: the record names both GSK3A and GSK3B
[7] = molecular target: Epidermal growth factor receptor (Homo sapiens) (UniProt P00533); assay: EGFR binders on small-molecule microarrays, primary screen, biochemical, small-molecule microarray, 635 nm fluorescence (AID 1104); conditions: EGFR binding, higher = more signal;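 further: score merges 667 nm emission intensity with spot signal to noise over triplicate slides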
Chain of Epidermal growth factor receptor (Homo sapiens) (P00533 whole entry, looked up): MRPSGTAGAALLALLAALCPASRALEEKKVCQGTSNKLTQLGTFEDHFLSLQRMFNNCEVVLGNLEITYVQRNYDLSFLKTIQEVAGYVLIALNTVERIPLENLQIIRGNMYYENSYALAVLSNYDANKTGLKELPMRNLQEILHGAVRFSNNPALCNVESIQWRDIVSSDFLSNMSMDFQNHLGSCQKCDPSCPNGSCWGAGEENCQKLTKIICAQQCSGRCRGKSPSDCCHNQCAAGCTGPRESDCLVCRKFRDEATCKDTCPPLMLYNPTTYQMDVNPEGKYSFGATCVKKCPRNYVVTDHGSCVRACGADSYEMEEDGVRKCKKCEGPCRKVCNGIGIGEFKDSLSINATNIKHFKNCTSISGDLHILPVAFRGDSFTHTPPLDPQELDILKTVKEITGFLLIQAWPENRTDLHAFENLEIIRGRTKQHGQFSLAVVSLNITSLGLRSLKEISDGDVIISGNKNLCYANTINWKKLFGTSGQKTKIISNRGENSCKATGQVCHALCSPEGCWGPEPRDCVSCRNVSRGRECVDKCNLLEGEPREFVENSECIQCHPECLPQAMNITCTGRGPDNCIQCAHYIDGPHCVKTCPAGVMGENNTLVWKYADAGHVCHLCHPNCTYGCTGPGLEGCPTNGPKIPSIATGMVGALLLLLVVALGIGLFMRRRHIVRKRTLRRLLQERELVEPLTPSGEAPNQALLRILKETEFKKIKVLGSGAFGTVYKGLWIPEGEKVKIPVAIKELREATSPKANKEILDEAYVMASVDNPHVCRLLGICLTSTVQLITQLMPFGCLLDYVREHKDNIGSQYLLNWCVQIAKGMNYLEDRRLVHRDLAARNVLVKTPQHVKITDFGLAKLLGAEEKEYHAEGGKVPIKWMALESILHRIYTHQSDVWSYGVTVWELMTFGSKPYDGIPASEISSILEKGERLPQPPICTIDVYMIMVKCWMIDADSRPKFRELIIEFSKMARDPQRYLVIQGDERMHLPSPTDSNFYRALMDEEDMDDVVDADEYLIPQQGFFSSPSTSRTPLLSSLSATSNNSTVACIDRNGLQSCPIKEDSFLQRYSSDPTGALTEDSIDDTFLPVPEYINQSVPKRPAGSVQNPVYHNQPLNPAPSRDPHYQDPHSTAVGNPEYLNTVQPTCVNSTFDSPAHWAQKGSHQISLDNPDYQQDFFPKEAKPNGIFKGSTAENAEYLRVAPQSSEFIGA

[8] = molecular target: Follistatin-related protein 3 (Homo sapiens) (UniProt O95633); assay: FSTL3 binders on small-molecule microarrays, primary screen, biochemical, small-molecule microarray, 635 nm fluorescence (AID 1105); conditions: FSTL3 binding, higher = more signal;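 further: score merges emission near 667 nm and signal to noise per printed spot across three slides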
Chain of Follistatin-related protein 3 (Homo sapiens) (O95633 whole entry, looked up): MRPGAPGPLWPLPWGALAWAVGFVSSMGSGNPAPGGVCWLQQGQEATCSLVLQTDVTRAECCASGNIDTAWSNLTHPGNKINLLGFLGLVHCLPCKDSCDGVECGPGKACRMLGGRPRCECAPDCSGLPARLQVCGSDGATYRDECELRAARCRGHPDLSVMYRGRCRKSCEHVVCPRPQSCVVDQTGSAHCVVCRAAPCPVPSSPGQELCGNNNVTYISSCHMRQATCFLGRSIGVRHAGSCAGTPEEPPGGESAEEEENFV

[9] = molecular target: Dickkopf-related protein 1 (Homo sapiens) (UniProt O94907); assay: DKK1 binders on small-molecule microarrays, primary screen, biochemical, small-molecule microarray, 635 nm fluorescence scan (AID 1106); conditions: DKK1 binding, higher = more signal;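 further: score merges emission near 667 nm with signal to noise over three replicate slides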
Chain of Dickkopf-related protein 1 (Homo sapiens) (O94907 whole entry, looked up): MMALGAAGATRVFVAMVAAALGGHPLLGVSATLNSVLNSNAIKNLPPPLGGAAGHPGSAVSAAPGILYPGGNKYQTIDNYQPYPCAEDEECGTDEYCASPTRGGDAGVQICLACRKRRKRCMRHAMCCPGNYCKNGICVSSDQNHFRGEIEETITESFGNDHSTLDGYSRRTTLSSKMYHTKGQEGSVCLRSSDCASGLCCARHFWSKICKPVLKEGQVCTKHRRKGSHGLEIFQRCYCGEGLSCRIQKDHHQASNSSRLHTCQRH

[10] = system: Inhibin beta A chain (activin A); assay: INHBA (activin A) binders on microarrays, primary screen, biochemical, small-molecule microarray, 635 nm fluorescence scan (AID 1107); conditions: small-molecule microarray binding, higher = more signal;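 further: mouse activin A protein probed at 4.33 µg/mL on printed slides; score merges bound-protein fluorescence near 667 nm with spot signal-to-noise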
[11] = system: Human papillomavirus type 1a protein E7 (residues 44-93); assay: HPV1a E7 fragment binders on microarrays, primary screen, biochemical, small-molecule microarray, residues 44-93, 635 nm fluorescence (AID 1108); conditions: small-molecule microarray binding, fluorescence 635 nm; higher = more signal;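 further: E7 fragment applied at 1 µg/mL in TBST for 1 h at 4 C; score combines spot fluorescence with its signal to noise ratio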
[12] = modulators of HCV replicon luciferase signal, primary screen, HCV replication inhibitor project, Huh7 cells, luciferase reporter (AID 1109); conditions: 48 h, higher = more signal;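 further: huh7 hepatoma cells harbouring a luciferase neomycin HCV replicon reporter; luciferase luminescence as measure of HCV replicon replication; test concentration not given here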
[13] = molecular target: Left-right determination factor 2 (Homo sapiens) (UniProt O00292); assay: LEFTY2 binders on small-molecule microarrays, primary screen, biochemical, small-molecule microarray, 635 nm fluorescence scan (AID 1110); conditions: LEFTY2 binding, higher = more signal
Chain of Left-right determination factor 2 (Homo sapiens) (O00292 whole entry, looked up): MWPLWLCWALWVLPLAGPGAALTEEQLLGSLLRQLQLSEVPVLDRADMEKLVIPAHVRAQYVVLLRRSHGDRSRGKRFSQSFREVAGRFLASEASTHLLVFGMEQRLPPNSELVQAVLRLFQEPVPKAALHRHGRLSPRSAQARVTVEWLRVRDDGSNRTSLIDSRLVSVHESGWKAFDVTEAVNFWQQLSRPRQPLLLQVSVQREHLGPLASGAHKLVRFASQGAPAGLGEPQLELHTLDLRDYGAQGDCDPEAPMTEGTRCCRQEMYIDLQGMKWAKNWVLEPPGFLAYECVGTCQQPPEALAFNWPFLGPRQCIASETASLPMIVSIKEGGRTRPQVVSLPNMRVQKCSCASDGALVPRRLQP

[14] = molecular target: Calmodulin-1 (Homo sapiens) (UniProt P0DP23); assay: CALM1 binders on microarrays, EGTA buffer, profiling panel, biochemical, small-molecule microarray, Cy5-labelled CALM1 (AID 1111); conditions: Cy5-CALM1 binding fluorescence, higher = more signal;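 further: labelled calmodulin applied in Tris saline Tween buffer holding calcium plus EGTA and DTT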
[15] = molecular target: Calmodulin-1 (Homo sapiens) (UniProt P0DP23); assay: calcium-bound CALM1 binders on microarrays, profiling panel, artefact control for SMM control-protein annotation, biochemical, small-molecule microarray, Cy5-labelled CALM1, plus calcium (AID 1112); conditions: Cy5-CALM1 binding fluorescence, higher = more signal;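 further: score merges spot fluorescence with signal to noise from triplicate slides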
[16] = small-molecule microarray binders of probe aWnt5a, primary screen, biochemical, biotinylated probe, 635/667 nm fluorescence (AID 1113); conditions: higher = more signal;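 further: score merges 667 nm fluorescence intensity with signal-to-noise per printed feature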
[17] = small-molecule microarray binders of probe aShh, primary screen, biochemical, biotinylated probe, 635/667 nm fluorescence (AID 1114); conditions: higher = more signal;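 further: probe is biotin-labelled aShh protein from a stem cell growth factor screen; measures binding of labelled protein to compounds printed on the slide; score merges feature fluorescence at 667 nm with signal-to-noise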
[18] = small-molecule microarray binders of probe aNog, primary screen, biochemical, biotinylated probe, 635/667 nm fluorescence (AID 1115); conditions: higher = more signal;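 further: probe is biotinylated aNog protein used at 0.15 µg/mL for 1 h at 4 C; z-score combines 667 nm fluorescence of each spot with its signal to noise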
[19] = molecular target: Torsin-1A-interacting protein 1 (Homo sapiens) (UniProt Q5JTV8); assay: LAP1 binders from COS7 cell lysate, primary screen, small-molecule microarray, 635/667 nm fluorescence (AID 1116); conditions: COS7-hLAP1 lysate binding, 635 nm fluorescence, higher = more signal
Chain of Torsin-1A-interacting protein 1 (Homo sapiens) (Q5JTV8 whole entry, looked up): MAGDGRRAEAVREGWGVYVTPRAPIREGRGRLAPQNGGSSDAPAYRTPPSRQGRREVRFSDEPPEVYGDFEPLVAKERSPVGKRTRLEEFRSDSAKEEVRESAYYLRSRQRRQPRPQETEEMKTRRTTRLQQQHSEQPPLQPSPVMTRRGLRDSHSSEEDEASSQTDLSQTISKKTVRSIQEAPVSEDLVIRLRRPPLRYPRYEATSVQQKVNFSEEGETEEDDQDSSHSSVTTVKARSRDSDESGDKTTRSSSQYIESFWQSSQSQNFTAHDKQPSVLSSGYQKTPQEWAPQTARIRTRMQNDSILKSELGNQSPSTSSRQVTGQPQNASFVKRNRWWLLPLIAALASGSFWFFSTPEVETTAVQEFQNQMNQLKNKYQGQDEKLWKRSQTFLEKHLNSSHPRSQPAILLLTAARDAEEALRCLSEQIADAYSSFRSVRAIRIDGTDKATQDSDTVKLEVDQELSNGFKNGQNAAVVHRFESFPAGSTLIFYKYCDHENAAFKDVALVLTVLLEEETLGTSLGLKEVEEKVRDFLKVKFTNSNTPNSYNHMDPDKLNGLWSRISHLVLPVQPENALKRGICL

[20] = molecular target: Alpha-bungarotoxin (Bungarus multicinctus) (UniProt P60615); assay: alpha-bungarotoxin binders on microarray, profiling panel, artefact control for SMM control protein annotation, biochemical, small-molecule microarray, Alexa647 label, 635/667 nm fluorescence (AID 1117); conditions: alpha-BTX-A647 binding fluorescence, higher = more signal
Chain of Alpha-bungarotoxin (Bungarus multicinctus) (P60615 whole entry, looked up): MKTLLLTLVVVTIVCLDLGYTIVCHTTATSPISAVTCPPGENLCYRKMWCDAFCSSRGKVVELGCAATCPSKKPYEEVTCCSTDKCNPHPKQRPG

SMILES | composite z-score [1] | composite z-score [2] | composite z-score [3] | z-score [4] | composite z-score [5] | composite z-score [6] | composite z-score [7] | composite z-score [8] | composite z-score [9] | composite z-score [10] | composite z-score [11] | z-score [12] | composite z-score [13] | composite z-score [14] | composite z-score [15] | composite z-score [16] | composite z-score [17] | composite z-score [18] | composite z-score [19] | composite z-score [20]
C=CCNC(=O)[C@@H]1[C@H]2C(=O)O[C@H](c3ccccc3)[C@H](c3ccccc3)N2[C@H](c2ccc(O)cc2)[C@@]12C(=O)N(C(=O)OCCOC)c1ccc(C#Cc3ccc(OC)cc3)cc12 | 1.12 | 0.51 | -0.382 | -1.16 (inactive) | 0.793 | 1.3 | 0.541 | 0.62 | 1.12 | -0.071 | 1.13 | -1.77 | 0.638 | 1.75 | 0.185 | -0.0368 | -0.0011 | 0.315 | 1.13 | 0.579
COc1ccc([Si](C)(C)[C@@H]2[C@@H](CCn3cc(CCO)nn3)O[C@]3(C(=O)N(Cc4ccc(N5C(=O)c6cccc7cccc5c67)cc4)c4ccccc43)[C@H]2C)cc1 | 0.831 | 0.134 | 0.207 | -2.39 (inactive) | 0.266 | 0.0923 | 0.248 | 0.334 | 0.258 | 0.581 | 0.119 | -5.16 | 0.316 | 1.22 | 0.863 | -0.0459 | 0.112 | -0.284 | 0.758 | 1.6
NC(=O)N1C(=O)C2C(C1=O)C1C=C(c3ccc(CO)cc3)C2C(C2CC2)N1Cc1cc2c(cc1Br)OCO2 (stereo not given) | 0.105 | 0.176 | 0.691 | -0.87 (inactive) | 0.151 | 0.314 | -0.505 | -0.0544 | -0.196 | 1.34 | 0.0207 | -1.03 | -0.254 | 0.438 | 0.163 | -0.124 | -0.0146 | -0.0689 | 1.11 | 0.55
C=C(C1=CCN(S(=O)(=O)c2ccc(C)cc2)C1)[C@@H](OC(C)=O)[C@@H]1CCCN1S(=O)(=O)c1ccccc1[N+](=O)[O-] | 1.55 | -0.362 | -0.254 | -3.24 (inactive) | 0.0611 | -0.297 | -0.0578 | -0.114 | -0.239 | 1.2 | -0.38 | -4.62 | -0.0476 | -0.765 | -0.856 | -0.208 | 0.0469 | 0.353 | 0.156 | -1.48
C=CCC(OC(C)=O)[C@@H]1[C@@H](N(Cc2cc3ccccc3o2)C(=O)c2ccc(-c3ccccc3)cc2)c2cc(OCCCO)ccc2N1C(=O)c1ccc(-c2ccccc2)cc1 (stereo not given in full) | -0.149 | 0.232 | 0.641 | -1.04 (inactive) | 0.0657 | -0.402 | -0.154 | 0.0956 | -0.0818 | 1.27 | -0.292 | -0.366 | 0.0559 | 0.0671 | 1.29 | 0.0628 | -0.282 | 0.502 | 0.2 | 0.484
CC(C)C(CO)N1C(=O)[C@@H]2[C@H]3C(=O)OCC=C[C@H]3OC23C=CCN(Cc2ccccc2)C(=O)[C@@H]13 (stereo not given in full) | -0.734 | -0.26 | 0.0297 | -0.346 (inactive) | -0.367 | -0.882 | -1.12 | -0.718 | -0.149 | 0.859 | -1.25 | -0.498 | -0.275 | -0.886 | -0.783 | -0.256 | 0.0141 | 0.0342 | -0.207 | -1.44
CN(C)CCCC[C@@H]1NC(=O)[C@@H]2C[C@H](C(=O)NCCCCCNC(=O)CS)[C@H](c3cccc(OCCO)c3)N2C1=O | 1.72 | -0.08 | -0.305 | -3.22 (inactive) | 0.551 | 0.684 | 0.35 | 0.356 | 1.08 | 0.995 | -0.0825 | 1.94 | 1 | 0.497 | 0.843 | -0.034 | 0.213 | -0.255 | -0.304 | 0.4
O=C1O[C@H](c2ccccc2)[C@H](c2ccccc2)N2[C@H]1[C@@H](C(=O)NC[C@H](O)c1ccccc1)[C@]1(C(=O)Nc3ccc(C#CC4(O)CCCCCC4)cc31)[C@H]2c1ccc(O)cc1 | 0.59 | 0.601 | 0.471 | 1.13 (inactive) | 1.05 | 1.15 | 0.251 | 0.715 | 0.324 | -0.0905 | 1.35 | 0.34 | 0.462 | 0.612 | 0.107 | -0.0542 | -0.0769 | 0.528 | 1.08 | 1.34
C=C(C(=O)CC[C@@H](OC(C)=O)c1ccccc1OCCO)C(C)C | 0.967 | -0.416 | -0.0909 | -1.41 (inactive) | 1.14 | -0.465 | -0.847 | -0.406 | 0.108 | 0.959 | -0.512 | -3.88 | -0.325 | -0.942 | -1.21 | -0.202 | -0.153 | -0.0783 | 0.495 | -0.175
CCCCCCC#C[Si](O[C@H](c1ccccc1)c1cn(Cc2ccccc2)nn1)(C(C)C)C(C)C | -0.068 | -0.0783 | -0.14 | -1.51 (inactive) | 0.232 | 0.305 | 0.302 | 0.388 | 0.279 | 0.403 | 0.382 | -1.93 | 0.367 | -0.0092 | 0.716 | -0.151 | -0.108 | -0.183 | 0.523 | 0.172
C#CCN1C(C(=O)OCC)OC[C@H]1c1ccccc1 (stereo not given in full) | 0.312 | 0.461 | -0.502 | -0.577 (inactive) | 0.388 | -0.0229 | 0.421 | 0.901 | 0.428 | -0.352 | 1.35 | -0.354 | 0.677 | -0.128 | -0.605 | -0.175 | -0.167 | -0.21 | 1.49 | 0.327
